Experimental findings from PubChem BioAssay AID2102 (Southern Research Specialized Biocontainment Screening …, 2009) are described below.

Screen size: about 1,100 compounds; about 210 (19%) were called active. No rule for the calls is given here. These entries were drawn from the full list. Measured potencies and affinities stand elsewhere.

A short description of this assay: host cell cytotoxicity, dose response, cytotoxicity control for SV40 T antigen inhibitor project, selected hits (AID 2102).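 Also: cells exposed to compounds for 72 hours.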 Particulars: Host cell viability cytotoxicity counter-screen; series mostly up to 50 µM. On the technique in general: Counterscreens check selectivity or assay interference.
`COc1ccc(NC2CCCN(C(=O)CSc3ccccc3)C2)cc1` (stereo unspecified): the molecule was classed as inactive.

Turning to `CCOC(=O)C1=C(O)/C(=C\c2ccc(O)c(OCC)c2)N=C1C`, the molecule was called inactive.

On to `O=c1oc2ccccc2c2oc3cc(O)c(O)cc3c12`, for which the molecule was classed as inactive.

With `O=C1NC(=O)C(c2ccccc2[N+](=O)[O-])=C1Nc1ccc(O)c(Cl)c1`, the outcome was inactive.

In the case of `COc1cc(/C=N/NC(=O)C2=NNC(=O)C2C)ccc1O` (stereo unspecified), the molecule was classed as inactive.

In the case of `O=C(c1nnsc1S(=O)c1ccc(Cl)cc1)N1CCOCC1` (stereo unspecified), the outcome was inactive.

As for `CN(C)c1ccc(NC(=O)CN2CCN(CC(=O)Nc3ccc(F)cc3)CC2)cc1`, the outcome was inactive.

As for `CCOc1cc(/C=C2\NC(=S)N(c3c(C)n(C)n(-c4ccccc4)c3=O)C2=O)ccc1O`, the call was inactive.

With `O=S(=O)(NC1=NCCCCC1)c1ccc2sc(NS(=O)(=O)c3ccc4ccccc4c3)nc2c1`, the molecule was classed as inactive.

`COc1cc(/C=C2\S/C(=N/S(=O)(=O)c3ccc(C)cc3)NC2=O)c([N+](=O)[O-])cc1OC`: the result was inactive.

For the molecule `O=S(=O)(Nc1ccc(O)cc1)c1cccc2cccnc12`, the molecule was classed as inactive.

As to `O=C(c1ccco1)N1CCN(C(=S)Nc2ccc(F)c(Cl)c2)CC1`, the molecule was classed as inactive.

On to `CN(C)c1ccc(NC(=O)c2ccc(N3CCOCC3)nc2)cc1`, for which the call was inactive.

With `COc1cc(C(c2c(C)[nH][nH]c2=O)c2c(C)[nH][nH]c2=O)ccc1OC(=O)c1cccc([N+](=O)[O-])c1`, the call was inactive.

As for `CCOC(=O)C1(C)C=C(Nc2ccc(O)cc2)C(=O)N1c1ccc(O)cc1` (stereo unspecified), the molecule was called inactive.

For the molecule `Cn1c(=O)oc2cc(S(=O)(=O)Nc3ccc(O)cc3)ccc21`, the call was inactive.

As to `CN(C)c1ccc(NC(=O)CSc2nnc(-c3ccco3)c(-c3ccco3)n2)cc1`, the call was inactive.

As to `N/C(=N\N=C\c1ccc(O)c(O)c1)c1nonc1N`, the outcome was inactive.

For `COc1cc(/C(C)=N/NC(=O)Cc2c(C)[nH][nH]c2=O)ccc1O`, the call was inactive.

Take `CN=c1scc(C)n1/N=C/c1ccc(O)cc1`: the call was inactive.

Turning to `CC1=C(C(=O)c2ccccc2)C(c2ccc(O)cc2)NC(=S)N1` (stereo unspecified), the result was inactive.

With `Nc1nc2ccc(O)cc2s1`, the result was inactive.

As to `Cc1cc2c(n1-c1ccc(C(=O)O)cc1)CCCCC2`, the result was inactive.

On to `O=C(c1cccc(-c2ccc(O)cc2)c1)N1CCOCC1`, for which the molecule was called inactive.

As to `CC(=O)Nc1ccc(S(=O)(=O)Nc2nc3ccccc3nc2Nc2ccc(O)cc2)cc1`, the molecule was classed as inactive.

Regarding `CCOc1cc(/C=N\NC(=O)CC(=O)NCCc2ccccc2)ccc1O`, the result was inactive.

Turning to `Cc1cc(=O)[nH]c(N/N=C/c2c[nH]c3ccccc23)n1`, the call was inactive.

For `CCn1cnc2cc(NCc3ccc(N(C)C)cc3)ccc21`, the outcome was inactive.

Turning to `C/C(=N\NC(=O)CSc1nc2ccccc2o1)c1ccc(O)cc1`, the outcome was inactive.

On to `Cc1cccc(N2NC(=O)/C(=C/c3ccc(-c4ccc(Cl)c(C(=O)O)c4)o3)C2=O)c1`, for which the result was inactive.

In the case of `C=CCn1c(SCC(=O)c2ccc(O)c(O)c2)nnc1-c1ccccc1OC`, the outcome was inactive.

As to `COc1cc(/C=N/NC(=O)c2cc(C3CC3)[nH]n2)ccc1O`, the call was inactive.

For `COCCCNC(=S)N/N=C/c1ccc(O)cc1O`, the result was inactive.

As to `Nc1c(O)cccc1C(=O)O`, the molecule was called inactive.

`NC(=O)N/N=C/c1c(Sc2nnnn2-c2ccccc2)nc2ccccn2c1=O`: the result was inactive.

`COc1ccc2c(c1OC)C(=O)N(c1ccc(O)cc1)C2`: the result was inactive.

On to `O=C1CCCC2=C1Sc1ccccc1N2`, for which the outcome was inactive.

For `CCSC1(SCC)N=C(N)C2(C#N)C(c3ccc(OC)c(OC)c3OC)C12C#N` (stereo unspecified), the result was inactive.

For `COc1cc(/C=N/NC(=O)c2nc(C)cc(C)n2)ccc1O`, the outcome was inactive.

Regarding `Cc1nonc1C(=O)N/N=C/c1ccc(O)c(O)c1`, the call was inactive.

For the molecule `CC(=O)NCCc1c[nH]c2ccc(O)cc12`, the outcome was inactive.

Regarding `COc1ccccc1N1CSC2=C(C#N)C(c3ccc(SC)cc3)CC(=O)N2C1` (stereo unspecified), the outcome was inactive.

On to `COc1cc(/C=N/NS(=O)(=O)c2ccc(Br)cc2)ccc1O`, for which the outcome was inactive.

In the case of `CC(=O)c1ccc2c(c1)C1C=CCC1C(C(=O)O)N2` (stereo unspecified), the molecule was classed as inactive.

Turning to `Nc1cc(C(=O)O)c(N)c2c1C(=O)c1ccccc1C2=O`, the call was inactive.

In the case of `C=CCSC1=NC(=O)/C(=C/c2cccs2)S1`, the call was inactive.

Regarding `CCCC1=NN2C(=N)/C(=C\c3ccc(SCc4ccco4)o3)C(=O)N=C2S1`, the result was inactive.

As for `CN1CCC/C1=C/C=C1\SC(=S)NC1=O`, the result was inactive.

Turning to `N=C1/C(=C\c2ccc(SCc3ccco3)o2)C(=O)N=C2SC=NN12`, the result was inactive.

Consider `CSC1=NSC2=NC(=O)/C(=C\c3coc4ccccc4c3=O)C(=N)N12`, for which the molecule was classed as inactive.

Turning to `CN(C)c1ccc(NC(=O)CN2CCC(N3CCCCC3)CC2)cc1`, the result was inactive.

Take `N#C/C(=C\c1coc2ccc(O)cc2c1=O)C(=O)Nc1nc2ccccc2s1`: the call was inactive.

Regarding `O=c1c2cc(O)c(O)cc2oc2cc(O)c(C3OC(CO)C(O)C(O)C3O)c(O)c12` (stereo unspecified), the result was inactive.

Consider `CCOc1cc(NC2CS(=O)(=O)CC2O)c(OCC)cc1NC(=O)c1ccccc1` (stereo unspecified), for which the molecule was classed as inactive.

With `CC1(C)CC(=O)C(C=Nc2ccc(O)cc2)=C(O)C1`, the molecule was called inactive.

As to `COc1ccc(-n2c(=O)c3c4c(sc3n3c(=S)[nH]nc23)CCC4)cc1`, the molecule was classed as inactive.

On to `O=c1c2c3c(sc2n2c(=S)[nH]nc2n1-c1ccccc1)CCC3`, for which the molecule was classed as inactive.

As to `COCCCn1c(=O)c2ccccc2n2c(=S)[nH]nc12`, the molecule was classed as inactive.

Regarding `OCc1ccccc1SSc1ccccc1CO`, the molecule was classed as inactive.

For `O=C(O)CCNc1ccc(NCCC(=O)O)c2c1C(=O)c1ccccc1C2=O`, the outcome was inactive.

Take `Oc1ccc(-c2nc3ccccn3c2NCc2ccco2)cc1`: the molecule was classed as inactive.

With `Oc1ccc2ccccc2c1C=Nc1ccc(N2CCOCC2)cc1`, the call was inactive.

In the case of `Cc1ccc(-n2nnnc2C(Cl)(Cl)c2nnnn2-c2ccc(C)cc2)cc1`, the molecule was called inactive.

Regarding `c1ccc(-c2ccc3c(c2)NCCN3)cc1`, the molecule was classed as inactive.

On to `Oc1ccc(/C=N/NC(=S)Nc2cccnc2)cc1`, for which the outcome was inactive.

Consider `CCCCC1(C)OC(=O)C(=Cc2ccc(-c3ccc(Cl)c(C(=O)O)c3)o2)C(=O)O1` (stereo unspecified), for which the molecule was classed as inactive.

`Nc1nc2ccc(S(=O)(=O)N3CCCCC3)cc2s1`: the molecule was called inactive.

As for `O=C(O)c1ccccc1NS(=O)(=O)c1cccc(-n2sc3ccccc3c2=O)c1`, the result was inactive.

As to `O=c1c2ccccc2sn1-c1cc(S(=O)(=O)N2CCOCC2)ccc1N1CCCC1`, the outcome was inactive.

In the case of `C[C@]12CC[C@@H]3c4cc(O)c(O)cc4CC[C@H]3[C@@H]1CC[C@@H]2O`, the result was inactive.

In the case of `O=C(Nc1ccc(O)cc1)c1ccc(NC(=O)C2CCCO2)cc1` (stereo unspecified), the molecule was classed as inactive.
